# Fam108B inh: mouse Fam108B serine hydrolase inhibitors, primary screen, counter-screen for RBBP9 inhibitor project, biochemical, fluorescence polarization; recombinant Fam108B, FP-Rh probe fluorescence polarization; hit rate 0.33% among 300,000; AID 1947, 2009; inhibition, % at 9.51 µM;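 active = inhibition above the screen mean inhibition plus 3 SD, computed separately per campaign, cut at about 18% in these data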;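 also: inhibitors lower polarization as less probe binds the enzyme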
# PAD4 inh: human PAD4 inhibitors, primary screen, biochemical, fluorescence polarization, 1536-well format | hit rate 0.41% among 330,000 | inhibition, % at 6.36 µM | recombinant PAD4, RCA probe fluorescence polarization | Protein-arginine deiminase type-4 (Homo sapiens), Q9UM07 | AID 485272, 2010;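 active = percent inhibition above a cutoff equal to the mean of all tested compounds plus 3 SD, cut at about 15% in these data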;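 also: 0% = PAD4 with RCA probe and DMSO and 100% = probe without PAD4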
# Target sequence (Q9UM07 whole entry, looked up): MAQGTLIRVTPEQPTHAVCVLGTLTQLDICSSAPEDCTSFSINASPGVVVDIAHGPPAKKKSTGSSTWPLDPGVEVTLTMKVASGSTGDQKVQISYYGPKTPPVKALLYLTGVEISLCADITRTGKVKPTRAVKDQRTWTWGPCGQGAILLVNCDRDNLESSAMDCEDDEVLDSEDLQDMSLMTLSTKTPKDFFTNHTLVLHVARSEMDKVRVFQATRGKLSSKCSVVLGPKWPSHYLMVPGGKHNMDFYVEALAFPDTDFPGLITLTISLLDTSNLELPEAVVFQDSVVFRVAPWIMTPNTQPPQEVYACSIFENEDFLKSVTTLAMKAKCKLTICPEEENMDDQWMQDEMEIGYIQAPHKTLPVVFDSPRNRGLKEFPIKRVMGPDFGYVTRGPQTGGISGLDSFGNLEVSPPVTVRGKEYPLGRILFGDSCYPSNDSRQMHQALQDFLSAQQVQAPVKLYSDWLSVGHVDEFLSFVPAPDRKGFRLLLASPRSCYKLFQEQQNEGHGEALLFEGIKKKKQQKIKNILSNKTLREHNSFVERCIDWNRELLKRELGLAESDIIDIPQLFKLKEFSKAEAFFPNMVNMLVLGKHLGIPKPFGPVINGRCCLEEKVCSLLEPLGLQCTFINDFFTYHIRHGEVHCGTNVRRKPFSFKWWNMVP
# LYPLA2 counter: LYPLA2 inhibitors, primary screen, counter-screen for PME1 inhibitor project, biochemical, fluorescence polarization, FP-Rh probe ABPP | recombinant LYPLA2 | inhibition, % at 5.9 µM | hit rate 0.38% among 320,000 | AID 2177, 2009;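 active = inhibition above the screen-wide mean plus 3 SD, limit set per campaign, cut at about 26% in these data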;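 also: 0% = LYPLA2 with DMSO and 100% = wells lacking LYPLA2 enzyme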
# LYPLA1 counter: LYPLA1 inhibitors, primary screen, counter-screen for PME1 inhibitor project, biochemical, fluorescence polarization, FP-Rh probe ABPP. recombinant LYPLA1. inhibition, % at 5.9 µM. hit rate 0.16% among 320,000;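 active = inhibition above the mean of all tested compounds plus 3 SD, set per campaign, cut at about 14% in these data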;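 also: inhibitors block serine hydrolase probe labeling of LYPLA1 so polarization falls; 0% = enzyme with DMSO and 100% = wells lacking LYPLA1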
# GSTO1 inh: inhibitors of recombinant GSTO1, primary screen, counter-screen for RBBP9 inhibitor project, biochemical, fluorescence polarization. activity-based probe fluorescence polarization. hit rate 1.1% among 300,000. Glutathione S-transferase omega-1 (Homo sapiens), P78417. inhibition, % at 5.96 µM;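 active = inhibition above the campaign mean inhibition plus 3 SD, cut at about 35% in these data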;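 also: 0% = GSTO1-1 with DMSO and 100% = wells lacking GSTO1-1 enzyme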
# PME-1 inh: PME-1 inhibitors via competitive probe labeling, primary screen, biochemical, fluorescence polarization, FP-Rh probe, HTS. inhibition, % at 5.9 µM. Protein phosphatase methylesterase 1 (Homo sapiens), Q9Y570. hit rate 0.53% among 320,000. AID 2130, 2009. recombinant PME-1;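 active = inhibition above the campaign mean of all compounds plus 3 SD, cut at about 26% in these data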;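 also: competitive labeling of PME-1 active site by serine hydrolase directed probe; 0% = PME-1 with DMSO and 100% = wells lacking PME-1 enzyme; inhibitors block probe labeling so polarization falls and inhibition rises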
# LYPLA1 conf: LYPLA1 inhibitors, retest, confirmation, counter-screen for PME1 inhibitor project, biochemical, fluorescence polarization, FP-Rh probe ABPP; shares compounds with LYPLA1 counter; recombinant LYPLA1; inhibition, % at 5.9 µM; hit rate 69% among 480; AID 2233, 2010;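 active = mean inhibition across replicates above the hit cutoff set in the primary screen, cut at about 15% in these data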;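 also: loss of FP-Rh probe labeling of LYPLA1 seen as lower polarization; 0% = LYPLA1 with DMSO and 100% = wells lacking LYPLA1 enzyme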
# An asterisk follows results filed as active; nt = no result shown. Shown are actives, neighbours in structure and some others; about 1.7% of the full set was active somewhere.
SMILES,Fam108B inh,PAD4 inh,LYPLA2 counter,LYPLA1 counter,GSTO1 inh,PME-1 inh,LYPLA1 conf
O=C(N/N=C\c1cc(Br)c(Br)o1)c1cncc(Br)c1,4.0,-3.4,-5.7,-5.8,-5.3,0.1,nt
C=CCn1c(O)c(N=NC(=S)Nc2ccc(OC)cc2)c2ccccc21,12.9,-5.2,7.1,30.1*,-21.3,-5.9,33.3*
O=C(CSc1nnc(-c2ccco2)o1)N1CCN(c2ccccc2)CC1,-1.4,-0.6,4.1,20.0*,6.1,-1.1,28.4*
CSC1=C(C#N)C(C)C2=C(CC(C)(C)CC2=O)N1 (centres undefined),-3.1,-1.7,7.0,-1.6,-1.1,0.3,nt
Cn1ccc(/C=N/N=C2/NC(=O)CS2)n1,1.0,-0.2,-1.6,-0.4,-7.6,1.8,nt
O=C(O)c1cc(NN=C2c3ccccc3-c3ccccc32)ccc1Cl,7.3,0.6,12.6,16.2*,10.1,35.3*,16.4*
CCN(CC)S(=O)(=O)c1cccc(-c2nnc(SCCOc3ccccc3)o2)c1,-5.5,2.6,1.2,41.0*,-3.5,-9.8,50.6*
COc1cccc(S(=O)(=O)NCc2ccc(C(=O)N3CCN(c4ccccc4)CC3)cc2)c1,-0.6,0.0,20.2,2.1,0.5,4.9,nt
COc1ccc(OC)c(NC(=O)C2CCC(CNc3c(N4CCC(C)CC4)c(=O)c3=O)CC2)c1 (centres undefined),-1.7,-5.5,6.5,45.4*,7.9,-0.8,43.6*
CNc1[nH]c(=O)[nH]c(=O)c1N=Nc1cc(Cl)ccc1Cl,8.1,-2.4,9.9,2.9,6.9,-0.3,nt
O=C(CC1N=C(Cc2ccccc2)NNC1=O)N/N=C/c1ccc([N+](=O)[O-])cc1 (centres undefined),1.1,-2.7,-2.6,26.1*,-0.3,10.8,22.8*
CCCCNCc1ccc(OCc2ccc(Cl)nc2)c(OC)c1,1.3,-1.8,9.7,15.2*,6.6,-2.7,2.6
Nc1cc(=O)[nH]c(SCC(=O)Nc2ccc(Cl)c(Cl)c2)n1,3.8,-2.9,-1.3,15.1*,-10.5,-12.6,20.5*
COc1ccc(/C=C2/Sc3ccc(C(=O)NCCCN4CCOCC4)cc3NC2=O)cc1OC,-3.8,-3.1,6.9,36.9*,-255.7,14.6,66.5*
CC(C(=O)NC1(C#N)CCCCC1)N(C)CC(=O)Nc1ccc(Cl)c(Cl)c1 (centres undefined),nt,-3.1,-10.3,-3.8,nt,7.1,nt
CCC(=O)c1ccc(N2CCN(C(=O)c3ccc(F)cc3)CC2)c(F)c1,-1.8,-3.6,16.0,5.4,5.9,4.2,nt
Cc1cccc(NC(=O)c2ccc(-n3cncn3)c([N+](=O)[O-])c2)c1,4.2,-0.5,-4.5,-0.3,-3.5,-0.3,nt
Cc1cccc(C(=O)NC(NCc2ccco2)C(Cl)(Cl)Cl)c1 (centres undefined),2.6,-3.8,5.3,16.8*,3.4,7.4,4.2
O=C1CCN(C(=O)/C=C/c2ccccc2)c2ccccc21,-0.6,-2.3,13.1,14.7*,-7.0,-0.3,23.1*
O=C(NC(=S)N(CCO)Cc1ccccc1)c1ccc(F)cc1Cl,-4.7,0.3,3.4,2.5,-1.8,-2.2,nt
O=C(Nc1ccc(F)cc1)Nc1csc2ccccc12,2.0,-3.1,-5.8,-21.1,-16.3,8.1,nt
CCOc1cccc(CNn2cnnc2)c1OCc1ccccc1Cl,3.6,2.4,0.4,2.7,1.9,2.1,nt
Cc1cc(C)c2oc(C(=O)N3CCN(Cc4ccccc4)CC3)cc(=O)c2c1,-4.5,1.4,-5.8,20.9*,4.4,3.4,25.5*
CSC(=NC#N)N1CCN(c2ccc(Cl)cc2)CC1,-5.3,0.0,5.8,16.7*,6.9,0.2,19.4*
Cn1c(COc2ccc([N+](=O)[O-])cc2)nnc1SCC(=O)NCC1CCCO1 (centres undefined),0.4,-2.1,-0.3,-4.0,-5.7,-5.6,nt
SMILES,Fam108B inh,PAD4 inh,LYPLA2 counter,LYPLA1 counter,GSTO1 inh,PME-1 inh,LYPLA1 conf
Cc1nc2c(C(=O)NCCc3ccccc3Cl)c[nH]n2c(=O)c1Cl,10.9,-0.5,13.3,17.6*,3.9,11.5,15.9*
Cc1ccsc1C1Nc2ccc3ncccc3c2C2=C1C(=O)CC(C)(C)C2 (centres undefined),4.1,-4.6,11.3,16.2*,-2.5,16.6,10.7
COc1cc2[nH]c(=O)n(CCCCCC(=O)N3CC=C(c4ccccc4)CC3)c(=O)c2cc1OC,-7.3,3.6,21.3,17.0*,-9.9,-1.6,17.6*
COc1ccccc1C(=O)NCC(=O)N=Nc1c(O)n(C(C)C)c2ccccc12,0.9,1.5,-8.4,19.9*,5.5,4.9,26.7*
Cc1cc(C(=O)CSc2nnc(N)s2)c(C)n1-c1c(C)n(C)n(-c2ccccc2)c1=O,3.5,-4.7,4.1,-1.8,17.3,-0.8,nt
CCOC(=O)C1(Cc2cccc(OC)c2)CCCN(CCO)C1 (centres undefined),-0.8,3.2,-2.5,0.9,-4.7,-10.5,nt
COc1ccc2[nH]c(C(=O)N3CCC(CO)(Cc4cccc(C(F)(F)F)c4)CC3)c(C)c2c1,5.1,-0.3,4.1,19.0*,-1.2,4.2,26.1*
COc1ccc(N2C(=O)C3CCCN3C2=O)cc1 (centres undefined),-5.2,-3.3,4.2,-0.4,-0.1,-0.9,nt
Cc1nc(-c2cc(-c3nc(-c4cc(C(F)(F)F)cc(C(F)(F)F)c4)no3)no2)cs1,-2.8,0.2,5.2,1.3,4.8,-2.1,nt
Fc1cccc(Cl)c1/C=N/Nc1ccccn1,6.1,-1.1,3.2,-0.3,2.5,-0.9,nt
Cn1c(=O)[nH]c2nnc(-c3ccc(Cl)c(Cl)c3)nc2c1=O,6.5,-2.2,3.4,14.3*,2.3,14.4,24.0*
C#CCN1c2ccccc2Sc2cccnc21,12.5,1.5,23.1,17.4*,17.7,28.6*,0.3
COC(=O)c1ccc(COc2ccccc2/C=C(\C#N)C(=O)Nc2ccc(C)cc2C)cc1,-7.2,1.6,4.8,15.6*,5.7,5.5,-3.8
Cc1cccc(NC(=S)NN2CCOCC2)c1C,-1.9,2.1,-7.5,2.2,5.2,-0.6,nt
COc1cc(S(=O)(=O)NCc2ccccc2)ccc1-n1cnnn1,-0.7,1.7,4.9,15.4*,2.2,3.7,1.8

# Bioassay records from PubChem BioAssay.
